Assay results from PubChem BioAssay AID651744 (Broad Institute, 2012).
Hit rate of the full screen: of about 5,600 compounds, about 3,100 (55%) were called active. About 3% were inconclusive and are not listed.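 The calls were made as follows: active = mean loss of cell viability signal at or above a set limit, and enough replicates individually reaching it; inconclusive = meets only the mean limit or only the replicate share; inactive = meets neither condition.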 The set was probably picked from earlier hits. Only a sample is shown.

test: NIH/3T3 fibroblast cytotoxicity, confirmation, cytotoxicity control, cell-based, cherry-pick, single point, set 2 (AID 651744); conditions: NIH/3T3 viability, CellTiter-Glo ATP luminescence, 90 h; at 24.9 µM; hits give high values;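 also: 0% = median of neutral control wells and 100% = median of positive control wells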

SMILES	inhibition
O=S(=O)(c1ccccc1)N1CC[C@@H]2[C@@H](CO)Nc3ccc(C#Cc4cccc(F)c4)cc3[C@@H]21	52.5% (active)
O=C(Nc1cccc(F)c1)N1CCCCN2[C@H](CO)[C@H](c3ccc(C#CC4CC4)cc3)[C@@H]2C1	22.3% (inactive)
Cc1ccc(S(=O)(=O)Nc2ccc3c(c2)C(=O)N([C@@H](C)CO)C[C@@H](C)[C@H](CN(C)C(=O)Nc2cccc4ccccc24)OCCCC[C@H](C)O3)cc1	14.8% (inactive)
C[C@H](CO)N1C[C@H](C)[C@H](CN(C)Cc2ccc(C(F)(F)F)cc2)OCCCC[C@H](C)Oc2ccc(NS(=O)(=O)c3ccc(Cl)cc3)cc2C1=O	105% (active)
CC(C)NC(=O)N(C)C[C@H]1OCc2cn(nn2)CCCC(=O)N([C@@H](C)CO)C[C@H]1C	-9.15% (inactive)
COc1cccc(S(=O)(=O)Nc2ccc3c(c2)[C@H]2C[C@H](CC(=O)NCc4ccc(Cl)cc4)O[C@H](CO)[C@H]2O3)c1	4.86% (inactive)
OC[C@@H]1Nc2ccc(-c3cccc(F)c3)cc2[C@H]2[C@@H]1CCN2Cc1ccncc1	43.3% (active)
CC(C)NC(=O)Nc1ccc2c(c1)C(=O)N([C@@H](C)CO)C[C@H](C)[C@H](CN(C)S(=O)(=O)c1ccc(Cl)cc1)OCCCC[C@H](C)O2	14% (inactive)
CN1c2ccc(-c3ccccc3)cc2[C@@H]2[C@@H](CCN2C(=O)c2ccncc2)[C@@H]1CO	18.7% (inactive)
C[C@@H]1CN([C@H](C)CO)C(=O)CCCn2nncc2CO[C@@H]1CN(C)Cc1ccc(C(=O)Nc2ccccc2N)cc1	9.3% (inactive)
COc1ccc(C#Cc2cnc3c(c2)C(=O)N([C@@H](C)CO)C[C@H](C)[C@@H](CN(C)C(C)=O)O3)cc1	45.4% (active)
C[C@@H]1CN([C@@H](C)CO)S(=O)(=O)c2ccc(-c3ccncc3)cc2O[C@@H]1CN(C)C(=O)Nc1ccc(F)cc1	21.8% (inactive)
O=C(C1CCC1)N1CCCCN2[C@H](CO)[C@H](c3ccc(-c4cccc(F)c4)cc3)[C@@H]2C1	1.34% (inactive)
CC(=O)N(C)C[C@@H]1[C@@H](c2ccc(-c3ccccc3F)cc2)[C@@H](CO)N1C(C)=O	-5.68% (inactive)
C[C@H](CO)N1C[C@H](C)[C@@H](CN(C)S(=O)(=O)c2cccc(F)c2)OCc2ccccc2-c2c(n(C)c3ccccc23)C1=O	4.71% (inactive)
Cc1ccc(S(=O)(=O)N(C)C[C@H]2OCCCC[C@H](C)Oc3ccc(NC(=O)Cc4ccccc4)cc3C(=O)N([C@@H](C)CO)C[C@@H]2C)cc1	-4.04% (inactive)
COc1cccc(C#Cc2ccc([C@@H]3[C@H](C#N)N[C@H]3CO)cc2)c1	61.1% (active)
C[C@H]1CN([C@@H](C)CO)S(=O)(=O)c2ccc(C#CCN(C)C)cc2O[C@@H]1CN(C)Cc1ccc(F)cc1	105% (active)
C[C@@H]1CCCCO[C@H](CN(C)C(=O)CCC(F)(F)F)[C@H](C)CN([C@H](C)CO)C(=O)c2cc(NS(C)(=O)=O)ccc2O1	4.09% (inactive)
CCN(C[C@H]1[C@H](c2ccccc2)[C@H](CO)N1C(=O)C1CC1)C(=O)NC1CCCC1	4.07% (inactive)
C[C@H](CO)N1C[C@H](C)[C@@H](CN(C)C(=O)Nc2ccnc(N3CCOCC3)c2)OCc2ccccc2-c2ccccc2C1=O	17.3% (inactive)
COc1ccc(NC(=O)N(C)C[C@H]2OCCCC[C@H](C)Oc3ccc(NC(=O)Nc4ccc(C(F)(F)F)cc4)cc3C(=O)N([C@@H](C)CO)C[C@@H]2C)cc1	20.7% (inactive)
COc1ccccc1C#Cc1ccc([C@@H]2[C@H](CO)N3CCCCN(C(=O)C4CCCC4)C[C@@H]23)cc1	103% (active)
COc1ccc(NC(=O)Nc2ccc3c(c2)C(=O)N([C@H](C)CO)C[C@H](C)[C@H](CN(C)S(=O)(=O)c2ccc(Cl)cc2)OCCCC[C@H](C)O3)cc1	3.56% (inactive)
O=C(C[C@@H]1C[C@@H]2c3cc(NC(=O)c4ccc5c(c4)OCO5)ccc3O[C@@H]2[C@@H](CO)O1)NCc1ccc(Cl)cc1	14.5% (inactive)
C[C@@H]1CCCCO[C@@H](CN(C)Cc2ccccc2)[C@H](C)CN([C@H](C)CO)C(=O)c2cc(NC(=O)Nc3cccc4ccccc34)ccc2O1	105% (active)
CCc1cnc(N2[C@H](C#N)[C@H](c3ccc(C4=CCCC4)cc3)[C@@H]2CO)s1	7.03% (inactive)
CCC(=O)N(C)C[C@@H]1Oc2cc(C#CCN(C)C)ccc2S(=O)(=O)N([C@H](C)CO)C[C@H]1C	5.45% (inactive)

SMILES	inhibition
C[C@@H]1CN([C@H](C)CO)S(=O)(=O)c2ccc(C#CC3CCCC3)cc2O[C@@H]1CN(C)C(=O)Cc1ccncc1	85.1% (active)
CCCN(C)C[C@@H]1Oc2cc(C#Cc3ccc(F)cc3)ccc2S(=O)(=O)N([C@H](C)CO)C[C@H]1C	105% (active)
C[C@@H]1CN([C@H](C)CO)C(=O)Cc2cc(NC(=O)c3ccncc3)ccc2O[C@H]1CN(C)Cc1ccc(-c2ccccc2)cc1	102% (active)
C[C@H](CO)N1C[C@H](C)[C@H](CN(C)C(=O)Nc2cccc3ccccc23)Oc2ncc(C#Cc3ccccc3)cc2C1=O	105% (active)
C[C@@H]1CN([C@H](C)CO)C(=O)c2cc(NC(=O)Nc3ccc(F)cc3)ccc2O[C@@H](C)CCCCO[C@@H]1CN(C)CC1CCCCC1	102% (active)
O=C(c1ccc(F)cc1)N1CCCCN2[C@H](C1)[C@@H](c1ccc(C#CC3(O)CCCC3)cc1)[C@@H]2CO	18% (inactive)
Cc1ccc(-c2ccc3c(c2)O[C@H](CN(C)C)[C@@H](C)CN([C@H](C)CO)S3(=O)=O)cc1	25.3% (active)
C[C@@H]1CCCCO[C@H](CN(C)C(=O)Nc2cccc3ccccc23)[C@H](C)CN([C@H](C)CO)C(=O)c2cc(NS(=O)(=O)c3cccs3)ccc2O1	2.06% (inactive)
C[C@@H]1CN([C@H](C)CO)C(=O)c2cc(NS(=O)(=O)c3cccs3)ccc2O[C@@H](C)CCCCO[C@H]1CN(C)Cc1ccc(C(F)(F)F)cc1	103% (active)
C[C@H](CO)N1C[C@H](C)[C@@H](CN(C)Cc2ccncc2)Oc2cc(Br)ccc2S1(=O)=O	51.2% (active)
O=C(NCc1ccccn1)[C@@H]1[C@@H](CO)[C@@H]2Cn3c(ccc(/C=C/c4ccccc4)c3=O)[C@H]1N2CC1CC1	47.4% (active)
C[C@@H]1CCCCO[C@@H](CN(C)Cc2ccc(C(F)(F)F)cc2)[C@@H](C)CN([C@H](C)CO)C(=O)c2cc(NC(=O)Nc3ccccc3)ccc2O1	-8.84% (inactive)
OC[C@@H]1[C@H](c2ccc(C#CC3(O)CCCC3)cc2)[C@H]2CN(Cc3cncnc3)CCCCN12	16.8% (inactive)
COc1ccc(NC(=O)N(C)C[C@@H]2Oc3c(NC(=O)NC4CCCCC4)cccc3C(=O)N([C@@H](C)CO)C[C@@H]2C)cc1	2.03% (inactive)
N#C[C@@H]1[C@H](c2ccc(C#Cc3cccc(F)c3)cc2)[C@@H](CO)N1C(=O)C1CCCC1	105% (active)
C[C@@H]1CN([C@H](C)CO)S(=O)(=O)c2ccc(-c3cccc(C#N)c3)cc2O[C@@H]1CN(C)C(=O)Nc1ccccc1F	77.8% (active)
CC(C)NC(=O)N1[C@H](C#N)[C@H](c2ccc(C#CC3CCCCC3)cc2)[C@H]1CO	67.4% (active)
COc1ccc(S(=O)(=O)Nc2ccc3c(c2)C(=O)N([C@@H](C)CO)C[C@H](C)[C@@H](CN(C)Cc2ccc(C(F)(F)F)cc2)O3)cc1	5.53% (inactive)
Cc1ccc(S(=O)(=O)Nc2ccc3c(c2)C(=O)N([C@H](C)CO)C[C@H](C)[C@H](CN(C)C(=O)Nc2ccc(F)cc2)OCCCC[C@H](C)O3)cc1	1.65% (inactive)
CC(C)CC#Cc1ccc2c(c1)O[C@H](CN(C)Cc1cccnc1)[C@H](C)CN([C@@H](C)CO)S2(=O)=O	97% (active)
C[C@@H]1CN([C@@H](C)CO)S(=O)(=O)c2ccc(C#CCC3CCCC3)cc2O[C@H]1CN(C)C(=O)CC1CC1	104% (active)
C[C@H](CO)N1C[C@H](C)[C@H](CN(C)C(=O)Nc2ccc(C(F)(F)F)cc2)OCCCC[C@H](C)Oc2ccc(NC(=O)C3CCCCC3)cc2C1=O	-9.18% (inactive)
COc1ccc(S(=O)(=O)N2CCCCN3[C@H](C2)[C@H](c2ccc(C#CCC(C)C)cc2)[C@@H]3CO)cc1	64.2% (active)
O=C(C1CCC1)N1CCCCN2[C@H](CO)[C@H](c3ccc(-c4ccncc4)cc3)[C@@H]2C1	-9.25% (inactive)
O=C(c1ccccn1)N1CC[C@@H]2[C@H]1c1cc(-c3ccccc3)ccc1N[C@@H]2CO	7.5% (inactive)
O=C(Nc1ccccc1)N1CCCCN2[C@H](CO)[C@@H](c3ccc(C#Cc4ccccn4)cc3)[C@H]2C1	9.74% (inactive)
COc1ccc(CN(C)C[C@H]2Oc3ccc(NS(=O)(=O)c4ccc(Cl)cc4)cc3CC(=O)N([C@@H](C)CO)C[C@H]2C)cc1	36.9% (active)
